PubChem BioAssay AID602440 (Sanford-Burnham Center for Chemical Genomics, 2012)
Screen size: about 360,000 compounds; about 2,300 (0.64%) were called active. This is one part of a sample in which actives are shown more often than they occur. Cut-off read from the data, not from the text of the source: active = inhibition mostly above about 40% (no sharp cut-off); inactive = mostly below about 27%.

The compounds below were run against Sentrin-specific protease 8 (Homo sapiens) (UniProt Q96LD8) (assay: blockers of SENP8 deneddylase activity – biochemical, fluorescence, Nedd8 protein substrate, uHTS, primary screen (AID 602440)). Settings: recombinant SENP8, Nedd8 substrate fluorescence; at 20 µM; active compounds read high.
Sentrin-specific protease 8 (Homo sapiens), sequence (Q96LD8 whole entry, looked up): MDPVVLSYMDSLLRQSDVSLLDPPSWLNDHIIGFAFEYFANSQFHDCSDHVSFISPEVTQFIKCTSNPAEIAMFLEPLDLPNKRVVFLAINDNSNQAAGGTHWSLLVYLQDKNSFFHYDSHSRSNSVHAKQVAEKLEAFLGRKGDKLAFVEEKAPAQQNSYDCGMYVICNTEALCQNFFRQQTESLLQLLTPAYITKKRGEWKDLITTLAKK

| Compound | inhibition |
| --- | --- |
| CCOc1ccc(C(c2c(C)[nH][nH]c2=O)c2c(C)[nH][nH]c2=O)cc1OCC | 53.9% (active) |
| Oc1cccc(C2c3[nH]c4ccccc4c3CCN2Cc2cnn(-c3ccccc3)c2)c1 (stereo not given) | -56.9% (inactive) |
| O=C(CCN1CCCCC1)Nc1ccc(F)c(F)c1 | 19.3% (inactive) |
| NC1=CC(=O)C(=O)c2cccnc21 | 95% (active) |
| CCCc1c(-c2ccccc2F)ncn1Cc1ccccc1OC | 2.7% (inactive) |
| CCN1CCC2(CC1)N=C(c1ccc(F)cc1)C(=S)N2C(=O)c1ccc(C)cc1 | 48.7% (active) |
| CCc1ccc(C(=O)NC(=S)Nc2ccccc2N2CCOCC2)cc1 | 30.3% (inactive) |
| Cn1nc(C(F)(F)F)cc1-c1ccc(/C=C(\C#N)C(=O)c2cccc(C(F)(F)F)c2)s1 | -159% (inactive) |
| O=C(CN(C(=O)c1csnn1)c1cccc(F)c1)NCc1ccc(F)cc1 | 8.3% (inactive) |
| COC(=O)CCCC1=CC2=C(c3ccccc3)C(=O)C(C)(OC(=O)C3CCCC3)C(=O)C2=CN1c1ccc(OC)cc1 (stereo not given) | -154% (inactive) |
| CCc1nnc(NC(=O)CSc2nc3ccccc3c(=O)n2CCCOC)s1 | 23.2% (inactive) |
| CNC(=O)COc1ccc(S(=O)(=O)Nc2ccccc2)cc1 | 3.4% (inactive) |
| CCOC(=O)C1CCCN(C(=O)c2ccc(C)c(F)c2)CC1 (stereo not given) | 40.6% (active) |
| CCOC(=O)N1CCC(Nc2c(NCCCN3CCN(CC)CC3)c(=O)c2=O)CC1 | 20.5% (inactive) |
| CC(=O)NC(Cc1ccc(F)cc1)C(=O)O (stereo not given) | 2% (inactive) |
| Oc1ccc(C2Nc3cccc4cccc(c34)N2)cc1 | 63.3% (active) |
| CCc1cccc(C)c1NC(=O)COC(=O)Cc1ccsc1 | -35.2% (inactive) |
| CCOC(=O)C1CCCN(C(=O)c2ccc(N(C)C)cc2)CC1 (stereo not given) | 18.8% (inactive) |
| Cc1ccc(CNS(=O)(=O)CCNC(=O)c2ccccc2)cc1 | 5.7% (inactive) |
| COc1ccc(-c2c(C)nn3c(N4CCC(C(=O)N5CCCCC5)CC4)cc(C)nc23)cc1OC | -21.1% (inactive) |

| Compound | inhibition |
| --- | --- |
| O=C(CCN1C(=O)COc2ccccc21)NCCCN1CCN(c2ccc(F)cc2)CC1 | 12.7% (inactive) |
| CCN(C(=O)CSc1ncnc2sccc12)c1c(N)n(Cc2ccccc2)c(=O)[nH]c1=O | -25% (inactive) |
| CC1(C)C2CCC1(C)C(OC(=O)CCn1ccnc1)C2 (stereo not given) | 22.1% (inactive) |
| Nc1nnn(CC(=O)N/N=C/c2ccccc2)n1 | -8.5% (inactive) |
| CCOC(=O)CNC(=O)/C=C/c1c(Cl)cccc1Cl | 16.6% (inactive) |
| O=C(NCCOc1ccccc1)c1ccccc1F | 5.5% (inactive) |
| CC(C)(C)c1cc(P(=O)(c2ccccc2)c2ccccc2)ccc1O | 20.7% (inactive) |
| CCOC(=O)C1CCCN(C(=O)c2ccc(C)c(S(=O)(=O)N3CCCCC3)c2)C1 (stereo not given) | 4.6% (inactive) |
| CN(Cc1ccccc1)C(=O)CCNC(=O)Cn1cnc2ccccc2c1=O | 16.4% (inactive) |
| Cc1cc(C)cc(NC(=O)NC2CCCCCCC2)c1 | 1.8% (inactive) |
| CCN1CCC(O)(/C=C/c2ccc(C)cc2)C(C(=O)/C=C/c2ccc(C)cc2)C1 (stereo not given) | 16.7% (inactive) |
| CCN(CC)CCCNC(=O)CCn1nc(-c2ccc(Cl)cc2)ccc1=O | 13.2% (inactive) |
| CCCCn1c(N)c(N(CC(C)C)C(=O)c2ccc(Br)o2)c(=O)[nH]c1=O | -3.8% (inactive) |
| O=C(Nc1ccccc1C(F)(F)F)N1CCCC1c1cccnc1 (stereo not given) | 6.2% (inactive) |
| CCOC(=O)N1CCN(c2c(NCCCN3CCCC(C)C3)c(=O)c2=O)CC1 (stereo not given) | 21.3% (inactive) |
| COc1cc(C(=O)NC2CCN(Cc3ccccc3)CC2)cc(Cl)c1OC(C)C | 3.3% (inactive) |
| Cc1ccc(C(=O)N2CC(=O)Nc3ccc(F)cc3C2c2ccc(F)cc2)cc1 (stereo not given) | 4.1% (inactive) |
| Cc1cc(C=O)c(C)n1-c1ccc(NC2CCCCC2)c([N+](=O)[O-])c1 | 56.6% (active) |
| CS(=O)(=O)N1CCN(c2ccc(C(=O)NC3C4CC5CC(C4)CC3C5)cc2[N+](=O)[O-])CC1 (stereo not given) | 13.8% (inactive) |
| COc1ccc2c(Cl)c(-c3nnco3)sc2c1 | -37.1% (inactive) |

| Compound | inhibition |
| --- | --- |
| O=c1[nH]n2c(=O)c3c([nH]c2c1N=Nc1ccccc1)CCC3 | 46.3% (active) |
| CCc1cccc(C)c1NC(=O)COC(=O)CC1CCCC1 | 40.9% (active) |
| CCOc1cc(NC(=O)c2ccccc2C(=O)O)c(OCC)cc1NC(=O)c1ccccc1F | 50.6% (active) |
| CCOC(=O)c1c(C)[nH]c2c1-c1ccccc1C(=O)C2=O | 121% (active) |
| CCOc1ccc(S(=O)(=O)N2CCN=C2Cc2ccccc2)cc1C | 23.3% (inactive) |
| CCN(CC)CCN(C)C(c1ccnc2ccccc12)c1nnnn1-c1ccc2c(c1)OCCO2 (stereo not given) | 7.5% (inactive) |
| CCn1cc(C(=O)N2CC(C)CC(C)C2)c(=O)c2cc(S(=O)(=O)N3CCCC3)ccc21 (stereo not given) | 11.3% (inactive) |
| CCCCN1CC(N2CCN(Cc3cccc(C)c3)CC2)CS1(=O)=O (stereo not given) | 12.1% (inactive) |
| CC(C)[C@H](NC(=O)N1c2ccccc2NC(=O)[C@@H]1C(C)C)C(=O)N[C@H](C(=O)O)c1ccccc1 | 37% (inactive) |
| CCOC(=O)c1c(C)oc(C)c(C(=O)OCC)c1=O | 11.2% (inactive) |
| Cc1nc2nc(SCC(=O)c3ccccc3)[nH]c2cc1Br | 13.3% (inactive) |
| COc1ccc(N2CCC(CNC(=S)Nc3c(C)cccc3C)C2)cc1 (stereo not given) | 9.9% (inactive) |
| COc1ccc(S(=O)(=O)Nc2ccc3cn[nH]c3c2)cc1[N+](=O)[O-] | 45.4% (active) |
| CCCC(O)(c1ccc(OC)cc1)C(CN(C)C)c1ccccc1 (stereo not given) | 10.7% (inactive) |
| Cc1cc(C)n2nc(C(=O)OCC(=O)N(C)CC(=O)Nc3ccc(F)cc3)nc2n1 | 3.2% (inactive) |
| CC1(C)CC(=O)C(N=Nc2c(F)cccc2F)=C(O)C1 | 24.6% (inactive) |
| Oc1c(CN2CCOCC2)ccc(CN2CCOCC2)c1O | 79% (active) |
| OCc1n[nH]c(CO)n1 | 6.5% (inactive) |
| CCc1cc2c(SCC(=O)Nc3ncc(Cl)c(C)c3Cl)ncnc2s1 | -2.9% (inactive) |
| CCN=C1SC(CC(=O)Nc2ccc(C)cc2)C(=O)N1CC (stereo not given) | 40.5% (active) |
